Measurements reported in PubChem BioAssay AID588773 (The Scripps Research Institute Molecular Screening Center, 2011).
The source made the active and inactive calls.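 How the source made its calls: active means inhibition of plasma PAF acetylhydrolase at a set limit or more at 0.1 µM, with tenfold selectivity over all off-targets; inactive means inhibition below the limit or weaker selectivity.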

Assay: pPAFAH inhibition and serine hydrolase selectivity, late-stage follow-up, selectivity assay for pPAFAH inhibitor project, biochemical, gel-based, FP-Rh fluorescence, mouse, HTS hit compounds (AID 588773)
Settings: gel-based competitive ABPP, proteome, MW 32 kDa protein, at 10 µM

Row | Structure (SMILES) | outcome
1 | O=C(Oc1ccc([N+](=O)[O-])cc1)N1CCC(N2CCCCC2)CC1 | inactive
2 | CN(C)C(=O)Oc1noc2cc(Cl)ccc12 | inactive
